Bioassay records deposited in PubChem BioAssay by National Center for Advancing Translational Sciences (NCATS).
In the library only some 7.9% were active in any assay of this set; here they are far more common.
KB-3-1 tox – kills parental KB-3-1 adenocarcinoma cells; KB-3-1 viability, CellTiter-Glo ATP luminescence, 72 h; Potency, µM (highest dose often 46.1 µM), usual class: cytotoxic; 400,000 compounds, 1.4% hits; AID 1347075; also: % is scaled to controls: 0 for no effect and ±100 for the full control effect; nearly all actives have a fitted effect of over 60% in size
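KB-3-1 cells, DMEM (no phenol red) + 10% FBS; compound by pin transfer, 72 h, 37 °C. Readout: CellTiter-Glo luminescence after 10 min. Data normalized, curve-fitted.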
KB-V1 MDR tox – kills drug-selected multidrug resistant KB-V1 cells | Potency, µM (doses to about 46.1 µM), most hits filed as cytotoxic | 400,000 compounds, 3.4% hits | AID 1347076 | KB-V1 MDR cells viability, CellTiter-Glo, 72 h; also: % is scaled to controls: 0 for no effect and ±100 for the full control effect; nearly all actives have a fitted effect of over 60% in size
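Readout: CellTiter-Glo luminescence, 10 min after addition. Cells: KB-V1 MDR subline, 72 h at 37 degrees C with compound. Analysis: corrected, normalized data fitted to concentration-effect curves.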
SW480 rerep – inducers of DNA re-replication in SW480 colon cancer cells; SW480 DNA re-replication, Hoechst DNA content imaging, 48 h; Potency, µM (doses to about 46.1 µM), for inactives: at the highest dose re-replication activation, actives largely listed as activators; 340,000 compounds, 1.8% hits; AID 624297; also: % of control where 0% means no effect; nearly all actives have a fitted effect of over 55% in size
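Treated cells incubate 48 hr (37 C, 5% CO2), are stained 40 min with Hoechst, and nuclear fluorescence is enumerated; a rise in nuclei with high DNA signal marks re-replication.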
HT1080 IDH1KD tx – toxicity to HT-1080 IDH1 knockdown cells (counter line). AID 686971. 360,000 compounds, 2% hits. HT-1080 IDH1 knockdown viability, ATP luminescence, 48 h. Potency, µM (doses to about 46.1 µM), inactives show top-dose activity, negative = toxicity, most hits filed as cytotoxic;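 also: 0% = DMSO wells and -100% = cell-free medium wells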
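Viability of IDH1-knockdown HT-1080 fibrosarcoma cells was assessed by CellTiter-Glo after 48 h at 37 °C with titrated compound; concentration-effect curves were classified by fit quality and response size.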
HT1080NT lethal – kills 2HG-producing HT-1080-NT fibrosarcoma cells; Potency, µM (titrated, usually from 46.1 µM), for the others: at the highest dose activity, negative = less viability, actives largely listed as cytotoxic; 360,000 compounds, 1.6% hits; HT-1080-NT fibrosarcoma viability, CellTiter-Glo ATP luminescence, 48 h;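 also: NT is the 2HG producing partner of a matched IDH1 knockdown line; 0% = DMSO-treated cells and -100% = media-only wells without cells; nearly all actives have a fitted effect of over 55% in size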
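Toxicity toward the 2HG-producing NT line was scored as %Activity, normalised to DMSO and no-cell wells, from CellTiter-Glo luminescence after 48 hours' treatment.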
MCF10A rerep – inducers of DNA re-replication in MCF 10A breast cells. Potency, µM (titrated, usually from 46.1 µM), without a hit: at the top dose activity, positive = re-replication, usual class: activators. MCF 10A DNA re-replication, Hoechst nuclear intensity, 48 h. AID 624296. 350,000 compounds, 2.9% hits; also: % of control where 0% means no effect; nearly all actives have a fitted effect of over 50% in size
An asterisk follows results filed as active; i = inactive; ? = inconclusive; . = no result shown; [ ] = remark or other dose. Calls follow the shape of the dose curve; as a rule, active = well fitted curve in the direction sought with a large enough effect; inconclusive = small, poorly fitted or top-dose-only effect, or another doubt; inactive = no such curve, though single readings can be large; an effect the other way counts as inactive or inconclusive. Potency is read from the fitted curve at half-maximal effect.

SMILES	KB-3-1 tox	KB-V1 MDR tox	SW480 rerep	HT1080 IDH1KD tx	HT1080NT lethal	MCF10A rerep
Cc1ccc2nc(-c3ccccc3)cc(C(=O)N(C)CC(=O)Nc3ccccc3Br)c2c1	?	21µM*	-464%	?	?	?
COC(=O)c1cc(OC)c(OC)cc1NC(=O)c1ccc2c(c1)CCN2S(=O)(=O)c1ccccc1	i	i	.	.	.	.
O=C(NCCOC(=O)c1ccc(Cl)cc1)c1cccnc1	i	i	4%	-5%	-5%	3.7µM*
COc1cc(CN2C[C@@H](CO)O[C@@H](n3cnc4c(N(C)C(C)C)ncnc43)C2)cc(OC)c1OC	i	i	.	3%	?	.
Cc1ccc(Cc2c(-c3ccco3)nc3ccc(Br)cn23)cc1	i	i	.	16µM*	18µM*	.
O=C1N/C(=C/c2ccc(Br)cc2)C(O)=C1C=NCc1ccccc1	4.6µM*	?	?	?	?	?
COc1ccccc1NC(=O)Nc1nc(C(N)Cc2ccc(C(F)(F)F)cc2)cs1 (stereo not given)	?	i	.	.	.	.
O=C(/C=C/c1ccccc1)N1CCC(c2ccccc2)C1 (stereo not given)	i	21µM*	-32%	21%	16%	-8%
CCn1c(SCC(O)c2ccccc2)nnc1-c1ccccc1 (stereo not given)	i	i	0%	-2%	6%	15%
CS(=O)(=O)N(CC(=O)Nc1ccccc1-c1ccccc1)c1cccc(F)c1	i	i	-11%	-4%	-6%	0.65µM*
COC(=O)c1ccc(N2CN=C(c3ccc(C)cc3)NC2=S)cc1	i	i	-1%	-2%	-10%	26µM*
CC(=O)N1c2ccc(S(=O)(=O)N3CCN(c4ccc(C)cc4C)CC3)cc2CC1C (stereo not given)	i	i	.	.	.	.
COc1ccc(NC(=O)c2ccc3c(c2)c(C)c(C)n3Cc2ccc(F)cc2)cc1	12µM*	8.2µM*	.	.	.	.
O=C(Cc1csc(Nc2nc(=S)[nH]c3ccccc23)n1)NCc1cccc(Cl)c1	i	?	-6%	?	-13%	?
COc1ccc(S(=O)(=O)N2CCCCC2)cc1NC(=O)c1ccc([N+](=O)[O-])o1	18µM*	i	2.9µM*	-6%	7%	2.3µM*
COc1ccc(CNC(=O)c2c(C)oc3c2C(=O)c2ccccc2C3=O)cc1	?	i	21µM*	-10%	?	4.6µM*
Oc1ccc(Cl)cc1C1=NNC(c2ccc(Cl)cc2)C1 (stereo not given)	23µM*	?	?	?	-18%	18µM*
CCOc1cccc(/C=N/NC(=O)c2cccnc2)c1O	i	?	17%	5.2µM*	?	4%
COC(=O)c1ccc(NC(=O)COc2ccc3c(c2)OCO3)cc1	i	i	0.41µM*	?	-12%	-1%
O=C(CSC(=S)N1CCCC1)N(Cc1nnc(-c2ccccc2Cl)o1)C1CC1	i	4.6µM*	-5%	7%	-3%	0%
Cc1nc(N)nc(C)c1Cc1ccccc1	i	i	-5%[9.22 µM]	-1%	-2%	-5%
COc1ccc2nc(SCC(=O)NC3CCCc4ccccc43)[nH]c2c1 (stereo not given)	?	18µM*	-2%	-15%	-2%	-1%
C[C@@H]1CCC(=O)N(CC[C@H](Oc2ccccc2)c2ccccc2)CC1	i	?	-5%	0%	13%	28%
Cc1ccc(-c2cnc(C3CC3)o2)cc1S(=O)(=O)Nc1ccccc1	7.3µM*	?	-5%	?	-26%	?
Cc1cccc2c(C(=O)N3CCCCC3)cc(-c3ccccc3)nc12	i	?	?	-4%	1%	?
SMILES	KB-3-1 tox	KB-V1 MDR tox	SW480 rerep	HT1080 IDH1KD tx	HT1080NT lethal	MCF10A rerep
CCC(Sc1nc(-c2ccccc2F)nc2c1Cc1c(CO)cnc(C)c1O2)C(=O)Nc1cc(C)ccc1C (stereo not given)	i	i	.	.	.	.
CCn1cc(C2=NC(c3ccccc3)CO2)c2ccccc21 (stereo not given)	8.2µM*	?	2%	-4%	-3%	?
CCCCNc1c(-c2ccc(OC)c(SC3CCCCC3)c2)nc2ccc(Cl)cn12	i	i	11%	-3%	10%	21µM*
Cc1cnc(C(=O)Nc2ccc(F)cc2)cn1	i	?	2%	2%	22%	-2%
CCc1ccc2nc(N(CCCN(C)C)C(=O)c3ccc(S(=O)(=O)N4CCc5ccccc5C4)cc3)sc2c1	i	i	?	13µM*	?	?
CC(C)c1cccc(C(C)C)c1NC(=O)CCN1C(=O)NC2(CCCC2)C1=O	i	i	-2%	-4%	-3%	0%
Cc1ccc(C(=O)Nc2cccc([N+](=O)[O-])c2)cc1S(=O)(=O)Nc1ccc(C(=O)O)cc1	i	i	1%	5%	9%	?
CCCCCCSc1ccc(-c2nc3cc(C)ccn3c2NC2CCCCC2)cc1	?	?	10%	0%	0%	18µM*
COc1ccc(-c2sc3cc(OC)c(OC)cc3c2C#CC(C)(C)O)cc1	i	i	-1%	-13%	?	?
Cc1cc(Nc2cccc(F)c2)nc(NCc2ccccc2)n1	?	8.2µM*	?	?	?	?
CCOCCCNC(=S)NNC(=O)CCn1nc(C)c(Br)c1C	i	15µM*	?	2.5µM*	0.89µM*	0%
CCCCCCC1CCC(C(=O)NC(CCSC)C(=O)NC(C(=O)OC)C(C)C)CC1 (stereo not given)	i	i	17%	-22%	?	7.3µM*
COc1ccc(N(CC(=O)N2CCN(c3ccccc3F)CC2)S(=O)(=O)c2c(C)noc2C)cc1	i	i	-4%	6%	0%	-2%
COc1ccc(OC)c(NC(=O)CSC2=C(C#N)C(c3ccco3)C3=C(CCCC3=O)N2)c1 (stereo not given)	i	i	16µM*	7%	-3%	?
CCOc1ccc(CCN2C(=S)N([C@@H](Cc3ccc(O)cc3)CN3CCC[C@@H]3CN3C(=S)NC[C@@H]3Cc3ccc(O)cc3)C[C@@H]2Cc2ccc(O)cc2)cc1	?	i	.	21µM*	26µM*	.
Cn1c(=O)c2[nH]c(CCC3CCCC3)nc2n(C)c1=O	i	23µM*	-2%	1%	1%	-2%
c1ccc(-c2cn3nc(-c4ccccc4)sc3n2)cc1	i	i	-2%	7%	0%	4%
COc1ccc(-c2cc3ccccc3oc2=O)cc1NC(=O)c1ccc([N+](=O)[O-])o1	?	?	9.2µM*	?	-11%	7.3µM*
O=C(Nc1ccc(Cl)c([N+](=O)[O-])c1)C(NCCCO)c1ccccc1 (stereo not given)	i	i	-1%	1%	-5%	?
